Reference: PubChem BioAssay
The source made the active and inactive calls.

Columns and labels:
[1] = E. coli DRC41 culture turbidity changes, primary screen, E. coli filamentation inducer project, strain DRC41, OD650, 48 h (AID 1152);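 also: E. coli MC1000 strain DRC41 lacking acrAB efflux pump and sulA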; conditions: E. coli DRC41 (acrAB sulA), higher = more signal, called active from +8 up or from −8 down
[2] = small-molecule binders of probe aLefty1, primary screen, biochemical, small-molecule microarray, 635/667 nm fluorescence (AID 1153); conditions: higher = more signal;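 also: score merges spot fluorescence with signal-to-noise ratio from the scanned slide images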
[3] = PSAC antagonists in infected red cells, primary screen, cell-based, P. falciparum Indochina, OD700, 1 h (AID 1154); conditions: P. falciparum Indochina infected RBC osmotic lysis, higher = more signal, called active from +8 up or from −8 down
[4] = PSAC antagonists in infected red cells, primary screen, cell-based, P. falciparum Indochina, OD700, 2 h (AID 1155);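 also: lysis reports solute entry through the parasite surface anion channel PSAC; channel blockers reduce lysis of infected cells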; conditions: P. falciparum Indochina infected erythrocytes, osmotic lysis OD700; higher = more signal, called active from +8 up or from −8 down
[5] = osmotic lysis modulators in infected erythrocytes, primary screen, PSAC antagonist project, cell-based, P. falciparum Indochina, OD700, 3 h (AID 1156); conditions: higher = more signal, called active from +8 up or from −8 down
[6] = PSAC antagonists in infected red cells, primary screen, cell-based, P. falciparum Indochina, OD700, 18 h (AID 1157); conditions: P. falciparum Indochina infected erythrocytes, osmotic lysis OD700, 18 h; higher = more signal, called active from +8 up or from −8 down
[7] = modulators of S6 phosphorylation in cells, primary screen, cell-based, A549, cytoblot, luminescence, serum-stimulated (AID 1158); conditions: A549 phospho-S6 cytoblot, 5 h, higher = more signal;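 also: serum-stimulated A549 lung adenocarcinoma cells; signal is phosphorylated S6 detected by cytoblot immunostaining with HRP secondary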
[8] = target: NADPH oxidase 2 (Homo sapiens) (UniProt P04839); experiment: NOX2-dependent H2O2 signal modulators, primary screen, NOX inhibitor project, cell-based, HEK293-NOX2, PMA-stimulated, Amplex Red fluorescence (AID 1159); conditions: 45 min, higher = more signal, called active from +8 up or from −8 down; also: test concentration not given here
[9] = target: NADPH oxidase 4 (Homo sapiens) (UniProt Q9NPH5); experiment: NOX4-dependent H2O2 signal modulators, primary screen, NOX inhibitor project, cell-based, HEK293-NOX4, tetracycline-induced, Amplex Red fluorescence (AID 1160); conditions: 45 min, higher = more signal, called active from +8 up or from −8 down
[10] = target: NADPH oxidase 5 (Homo sapiens) (UniProt Q96PH1); experiment: NOX5-dependent H2O2 signal modulators, primary screen, NOX inhibitor project, cell-based, HEK293-NOX5, Amplex Red fluorescence (AID 1161); conditions: HEK293-NOX5, ionomycin, 45 min, higher = more signal
[11] = A549 cell viability effects, profiling panel, calcein-AM fluorescence, 48 h, basal (AID 1162); conditions: higher = more signal; also: test concentration not given here
[12] = adipocyte viability effects, profiling panel, cell-based, 3T3-L1 adipocytes, calcein-AM fluorescence, 48 h, basal (AID 1163); conditions: 3T3-L1 adipocytes viability, higher = more signal; also: test concentration not given here
[13] = HepG2 cell viability effects, profiling panel, calcein-AM fluorescence, 48 h, basal (AID 1164); conditions: higher = more signal; also: test concentration not given here
[14] = MM1S cell viability effects, profiling panel, calcein-AM fluorescence, 48 h, basal (AID 1165); conditions: higher = more signal;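 also: viability of MM1S multiple myeloma cells under basal unstimulated conditions; test concentration not given here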
[15] = basal RPMI8226 viability, no added stimulus, profiling panel, cell-based, calcein-AM fluorescence, 48 h, PK04 Diversity Set (AID 1166); conditions: RPMI8226 myeloma viability, higher = more signal;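 also: cells grown under basal conditions without added stimulus; test concentration not given here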
[16] = basal HepG2 mitochondrial membrane potential changes, profiling panel, cell-based, JC-1 fluorescence, 24 h, 100 nL compound (AID 1167); conditions: higher = more signal; also: test concentration not given here
[17] = basal 3T3-L1 adipocyte mitochondrial potential changes, profiling panel, cell-based, JC-1 fluorescence, 3T3-L1 adipocytes, 24 h, 100 nL compound (AID 1168); conditions: JC-1 mitochondrial fluorescence, higher = more signal, called active from +8 up or from −8 down; also: test concentration not given here
[18] = basal RPMI8226 mitochondrial membrane potential changes, profiling panel, cell-based, JC-1 fluorescence, 24 h, 100 nL compound (AID 1169); conditions: RPMI8226 myeloma, JC-1 mitochondrial potential fluorescence, higher = more signal; also: test concentration not given here
[19] = basal MM1S mitochondrial membrane potential changes, profiling panel, cell-based, JC-1 fluorescence, 24 h, 100 nL compound (AID 1170); conditions: higher = more signal; also: test concentration not given here
[20] = A549 lung cancer cell viability effects, profiling panel, resazurin fluorescence, 24 h, PK04 Diversity Set (AID 1171); conditions: higher = more signal, called active from +8 up or from −8 down; also: test concentration not given here

Chain of NADPH oxidase 4 (Homo sapiens) (Q9NPH5 whole entry, looked up): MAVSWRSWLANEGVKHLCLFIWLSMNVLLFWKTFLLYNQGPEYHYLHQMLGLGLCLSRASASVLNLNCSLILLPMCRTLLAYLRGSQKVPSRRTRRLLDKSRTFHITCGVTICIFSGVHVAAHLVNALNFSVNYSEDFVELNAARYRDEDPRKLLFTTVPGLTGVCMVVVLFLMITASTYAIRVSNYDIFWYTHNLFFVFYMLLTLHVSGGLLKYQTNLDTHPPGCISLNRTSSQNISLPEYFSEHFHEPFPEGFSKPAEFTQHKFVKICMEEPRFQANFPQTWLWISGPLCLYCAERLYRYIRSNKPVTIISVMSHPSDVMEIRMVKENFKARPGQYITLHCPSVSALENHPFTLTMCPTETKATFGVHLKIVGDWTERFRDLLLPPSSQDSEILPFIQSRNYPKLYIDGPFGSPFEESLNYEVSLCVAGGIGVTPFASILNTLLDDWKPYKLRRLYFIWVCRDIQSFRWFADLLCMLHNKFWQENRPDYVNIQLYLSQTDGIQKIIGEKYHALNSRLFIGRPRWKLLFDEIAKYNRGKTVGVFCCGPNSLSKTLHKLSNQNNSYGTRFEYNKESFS
Chain of NADPH oxidase 5 (Homo sapiens) (Q96PH1 whole entry, looked up): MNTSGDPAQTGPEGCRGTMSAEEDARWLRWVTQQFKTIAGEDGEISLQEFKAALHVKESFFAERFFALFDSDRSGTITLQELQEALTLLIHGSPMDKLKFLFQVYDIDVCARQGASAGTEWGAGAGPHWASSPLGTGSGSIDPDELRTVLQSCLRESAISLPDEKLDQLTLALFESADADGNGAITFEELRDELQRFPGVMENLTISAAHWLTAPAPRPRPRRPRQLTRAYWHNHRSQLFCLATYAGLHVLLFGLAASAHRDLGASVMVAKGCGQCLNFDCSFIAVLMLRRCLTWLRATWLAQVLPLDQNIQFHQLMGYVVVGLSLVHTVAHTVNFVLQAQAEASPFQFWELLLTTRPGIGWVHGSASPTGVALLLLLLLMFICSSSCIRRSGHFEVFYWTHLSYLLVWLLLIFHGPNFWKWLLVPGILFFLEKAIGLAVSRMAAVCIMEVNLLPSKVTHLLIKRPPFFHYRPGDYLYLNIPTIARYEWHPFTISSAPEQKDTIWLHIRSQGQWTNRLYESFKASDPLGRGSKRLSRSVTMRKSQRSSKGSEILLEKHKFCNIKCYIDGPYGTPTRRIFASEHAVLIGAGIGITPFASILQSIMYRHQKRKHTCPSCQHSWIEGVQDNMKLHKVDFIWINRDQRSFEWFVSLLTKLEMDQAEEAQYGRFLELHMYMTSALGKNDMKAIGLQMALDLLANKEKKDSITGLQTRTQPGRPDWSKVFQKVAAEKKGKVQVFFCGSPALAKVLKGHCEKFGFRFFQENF
Chain of NADPH oxidase 2 (Homo sapiens) (P04839 whole entry, looked up): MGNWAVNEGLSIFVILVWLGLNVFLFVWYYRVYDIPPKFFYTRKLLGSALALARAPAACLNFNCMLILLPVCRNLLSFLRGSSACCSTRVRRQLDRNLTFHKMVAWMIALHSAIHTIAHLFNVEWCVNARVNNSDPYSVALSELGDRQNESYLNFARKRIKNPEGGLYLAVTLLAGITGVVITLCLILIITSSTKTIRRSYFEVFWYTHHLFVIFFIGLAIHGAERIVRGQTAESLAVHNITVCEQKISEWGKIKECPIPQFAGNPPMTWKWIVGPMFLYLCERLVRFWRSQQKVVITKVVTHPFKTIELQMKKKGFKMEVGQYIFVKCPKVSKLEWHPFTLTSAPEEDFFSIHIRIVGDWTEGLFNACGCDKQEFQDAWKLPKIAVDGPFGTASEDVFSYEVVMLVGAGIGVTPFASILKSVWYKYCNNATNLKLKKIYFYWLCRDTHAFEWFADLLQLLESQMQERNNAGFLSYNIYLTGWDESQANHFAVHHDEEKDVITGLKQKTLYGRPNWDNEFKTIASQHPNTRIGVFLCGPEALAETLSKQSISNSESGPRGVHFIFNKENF

| Compound | z-score [1] | composite z-score [2] | z-score [3] | z-score [4] | z-score [5] | z-score [6] | z-score [7] | z-score [8] | z-score [9] | z-score [10] | z-score [11] | z-score [12] | z-score [13] | z-score [14] | z-score [15] | z-score [16] | z-score [17] | z-score [18] | z-score [19] | z-score [20] |
| --- | --- | --- | --- | --- | --- | --- | --- | --- | --- | --- | --- | --- | --- | --- | --- | --- | --- | --- | --- | --- |
| Cc1ccc(S(=O)(=O)N2[C@@H](c3ccccc3)C(C(=O)O)=CC[C@H]2c2ccc(C#N)cc2)cc1 | -1.22 (inactive) | 0.114 | 4.02 (inactive) | 1.42 (inactive) | 1.6 (inactive) | 0.559 (inactive) | -0.316 | -0.229 (inactive) | -1.62 (inactive) | -1.54 | -0.283 | -0.287 | -0.187 | -0.44 | -0.471 | -0.556 | -0.633 (inactive) | -0.748 | 0.226 | -0.748 (inactive) |
| COCCOC(=O)N1C(=O)[C@@]2(c3cc(C#CC4(O)CCCCCC4)ccc31)[C@H](c1ccccc1OCCO)N1[C@H](c3ccccc3)[C@H](c3ccccc3)OC(=O)[C@H]1[C@@H]2C(=O)N1CCCCCCC1 | 0.499 (inactive) | 2.49 | 0.257 (inactive) | 0.755 (inactive) | 0.196 (inactive) | 0.653 (inactive) | 0.119 | 0.297 (inactive) | 0.104 (inactive) | 1.13 | -0.971 | 0.723 | 0.818 | -1.45 | -1.99 | -0.286 | 0.454 (inactive) | -0.557 | -1.34 | -0.141 (inactive) |
| COC(=O)C1=CC(CCCO)=CC(C2CC2)N(Cc2cccc(OC(F)(F)F)c2)C=C1C(=O)OC (stereo not given) | -1.16 (inactive) | 0.193 | 3.22 (inactive) | 0.455 (inactive) | -0.623 (inactive) | 0.526 (inactive) | 0.204 | -0.179 (inactive) | -0.34 (inactive) | 0.973 | -0.851 | 0.589 | 0.525 | -0.525 | -0.708 | 1.18 | 0.767 (inactive) | -0.862 | -0.159 | 0.644 (inactive) |
| CC(C)CNC(=O)[C@@H]1c2ccccc2C(=O)N(C2Cc3ccccc3C2)[C@H]1c1ccc(CO)cc1 | 1.93 (inactive) | 0.0861 | 3.11 (inactive) | 0.693 (inactive) | 1.18 (inactive) | 0.232 (inactive) | 0.0629 | 0.182 (inactive) | 1.12 (inactive) | 0.105 | 2.03 | 0.319 | 1.74 | 0.0933 | 0.362 | 3.2 | 0.228 (inactive) | -0.836 | 0.00489 | 0.797 (inactive) |
| CC(C)C[C@H]1NC(=O)[C@@H](C)NC(=O)[C@@]23C(=O)N[C@@H](Cc4ccccc4)C2[C@H](C)[C@@]2(C)O[C@H]2C3/C=C/C/C=C\CNC1=O (stereo not given in full) | -0.743 (inactive) | -0.431 | 0.522 (inactive) | -0.437 (inactive) | -0.435 (inactive) | -0.111 (inactive) | -0.175 | -0.115 (inactive) | 1.11 (inactive) | 0.407 | 0.65 | 0.305 | -0.363 | -0.256 | -0.64 | -0.553 | 0.023 (inactive) | 0.471 | 0.191 | -0.0639 (inactive) |
| C[C@@H](OCc1ccccc1)C1NC(=O)[C@@]23C(=O)N[C@@H](Cc4ccccc4)C2[C@H](C)[C@@]2(C)O[C@H]2C3/C=C/C/C=C\CNC(=O)[C@H](Cc2ccccc2)NC1=O (stereo not given in full) | 0.725 (inactive) | -0.0544 | 1.18 (inactive) | 0.012 (inactive) | 0.526 (inactive) | 0.156 (inactive) | 0.858 | 0.487 (inactive) | 0.924 (inactive) | 0.349 | 0.247 | 0.854 | 0.235 | -1.42 | -2.1 | 0.637 | -0.355 (inactive) | -0.497 | 0.546 | -0.792 (inactive) |
| CC(C)CNC(=O)[C@@H]1c2ccccc2C(=O)N(CC23CC4CC(CC(C4)C2)C3)[C@H]1c1ccc(CO)cc1 | 0.075 (inactive) | -0.0559 | 0.317 (inactive) | -0.93 (inactive) | -0.348 (inactive) | -1.22 (inactive) | 0.84 | -0.234 (inactive) | -0.616 (inactive) | -1.78 | 0.226 | 0.918 | 0.537 | 0.107 | -0.35 | 1.38 | 1.64 (inactive) | -0.217 | -0.0634 | 0.915 (inactive) |
| CN1C(=O)C2C=CC(C(O)c3ccc(-c4ccccc4)s3)N(Nc3ccccc3)C2C1=O (stereo not given) | -1.06 (inactive) | 0.612 | 2.55 (inactive) | 1.05 (inactive) | 0.156 (inactive) | 1.29 (inactive) | -0.857 | -1.21 (inactive) | -4.15 (inactive) | -1.81 | -0.485 | -1.2 | -0.99 | -0.467 | -1.64 | -1.44 | -0.896 (inactive) | -0.364 | -0.138 | -0.086 (inactive) |
| CC(C)CNC(=O)[C@@H]1c2ccccc2C(=O)N(Cc2ccccc2)[C@H]1c1ccc(CO)cc1 | -0.603 (inactive) | -0.106 | 1.49 (inactive) | 0.294 (inactive) | 2.44 (inactive) | 0.769 (inactive) | -0.316 | -0.638 (inactive) | -1.24 (inactive) | -3.17 | -0.412 | 0.175 | -0.345 | 0.0234 | 0.65 | 0.508 | -0.526 (inactive) | 0.146 | -0.139 | 0.678 (inactive) |
